Screens deposited in PubChem by several laboratories.
Hits are enriched below; roughly 4.2% of the tested compounds scored in any of these assays.
esBAF inh = blocks esBAF chromatin remodeling in mouse ES cells; 350,000 tested, 2% active; Bmi1-luciferase knock-in reporter, 24 h; 100% = twice the neutral-well signal; reporter increase, % at 12.5 µM; in the data active means activation above about 40%; inconclusive means no clear call, values can overlap the other calls;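 further: 0% = median of the plate's neutral control wells and 100% = double that signal; a rise in the Bmi1 reporter signal indicates esBAF inhibition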
hcDAF-12 act = activates DAF-12 receptor from parasite H. contortus | HEK293 hcDAF-12 lit1-tk-luc reporter, luminescence; 0% DMSO, 100% Δ7-dafachronic acid | activation, % at 6.8 µM | 370,000 tested, 1.4% active | AID 652067;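 active means activation above the mean of all tested compounds plus 3 SD, cut at about 5.5% in these data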;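 further: 100% = response to 3 µM Δ7-dafachronic acid high control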
ssDAF-12 act = activates DAF-12 receptor from parasite S. stercoralis. HEK293 ssDAF-12/GRIP1 lit1-tk-luc reporter, luminescence; % of 3 µM dafachronic acid response. activation, % at 6.8 µM. 370,000 tested, 1% active;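 active means activation above the mean over all tested compounds plus 3 SD, cut at about 0.9% in these data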;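 further: 0% = DMSO-only wells and 100% = 3 µM delta7-dafachronic acid wells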
hgDAF12 agonist = agonists of H. glycines DAF-12 nuclear receptor; HEK293 GAL4-hgDAF12 UAS-luciferase reporter, agonist luminescence; normalized to butyrate control; activation, % at 6.8 µM; 370,000 tested, 1.8% active; AID 687014;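 active means activation above a cutoff set at the mean of all screened compounds plus 3 SD, cut at about 10% in these data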;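 further: 0% = DMSO wells and 100% = sodium butyrate wells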
DAX1 inh = DAX1 (NR0B1) inhibition, primary screen. HEK293T StAR-luciferase reporter, SF-1/DAX-1 repression relief. inhibition, % at 6.8 µM. 370,000 tested, 1.1% active. AID 652010;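 active means inhibition above the mean over all tested compounds plus 3 SD, cut at about 3.6% in these data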;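 further: 0% = DAX-1 cells with DMSO and 100% = cells lacking DAX-1 with DMSO; higher inhibition means more luminescence from relief of DAX-1 repression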
Wnt act = activators of Wnt/beta-catenin signaling. Wnt/beta-catenin reporter cell assay, activator, plate reader. activation, % at 9.35 µM. 300,000 tested, 1.2% active. AID 743398; in the data active means activation above about 30%, passing the limit was not always enough; inconclusive means no clear call, values can overlap the other calls;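 further: 0% = neutral control wells and 100% = positive control wells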
Numbers without * were called inactive; ? = inconclusive; / = not tested or not shown.

SMILES	esBAF inh	hcDAF-12 act	ssDAF-12 act	hgDAF12 agonist	DAX1 inh	Wnt act
C[C@@H]1CN([C@H](C)CO)C(=O)c2cc(-c3cncnc3)cnc2O[C@H]1CN(C)C(=O)Cc1ccccc1	-6.0	/	/	/	/	/
COc1ccc(C(=O)C(OC(=O)c2ccccc2)c2ccccc2)cc1 (stereo not given)	84.4*	1.2	-1.4	3.8	0.3	26.3
CCN(CC)c1ccc(NC(=O)Nc2ccccc2)cc1	16.3	5.2	0.3	12.5*	2.2	23.3
Cc1cccc(NC(=O)CC2SC(=O)N(c3ccccc3)C2=O)c1 (stereo not given)	15.4	4.2	-1.3	3.4	-0.2	/
S=C(NCCCN1CCOCC1)Nc1ccc(Cl)cc1Cl	/	-1.4	-1.2	2.6	-0.1	-1.1
COc1ccc(-c2noc(CCCCC(=O)N3CCN(c4cc(C)ccc4C)CC3)n2)cc1	-74.2	-5.6	-2.3	-12.3	-9.9	-3.3
C=CCn1c(N)c(C(=O)Nc2ccc(C)cc2)sc1=S	51.2*	1.0	-0.7	3.6	1.5	/
S=c1[nH]nc(-c2ccncc2)n1/N=C/C(Cl)=C\c1ccccc1	/	1.4	-1.4	12.1*	1.4	31.8*
O=[N+]([O-])c1cccc(C2CC(c3ccccc3)=NN2c2ccccc2)c1 (stereo not given)	0.4	-3.0	-0.6	3.2	-0.2	0.5
O=C(c1ccco1)N1CCN(c2ncnc3c2oc2ccccc23)CC1	58.4*	3.0	0.0	7.3	1.4	/
CCc1ccc(OCC(=O)N2CCc3ccccc32)cc1	47.1*	4.3	-0.1	11.9*	1.4	28.2
O=C(CNCc1ccccc1Cl)Nc1ccc2c(c1)OCCO2	52.5*	0.3	-1.3	12.0*	3.3	3.2
C/C(=N\NC(=O)c1cccc(Br)c1)c1ccc(Br)cc1	/	-1.6	-1.0	1.7	1.5	0.9
C[C@@H]1CN([C@H](C)CO)S(=O)(=O)c2ccc(C3=CCCC3)cc2O[C@@H]1CN(C)Cc1cccc(C(=O)O)c1	-4.1	/	/	/	/	/
C/C(=N/NC(=O)c1ccc(Br)o1)c1cccs1	/	1.3	0.4	7.5	3.7*	9.2
CC(C)(C)Nc1nc2cc([N+](=O)[O-])ccc2o1	9.2	0.4	-1.0	0.0	0.3	1.2
CC(C)(C)NC(=O)c1ccc(COc2ccccc2Br)o1	0.2	-3.6	-1.1	0.4	-0.5	/
C[C@H]1CN([C@@H](C)CO)C(=O)Cc2cc(NC(=O)C3CC3)ccc2O[C@@H]1CN(C)Cc1ccccc1	2.9	/	/	/	/	/
CCN(C(=O)CN1C(=O)S/C(=C\c2cccc(Cl)c2)C1=O)C1CCS(=O)(=O)C1 (stereo not given)	11.1	-3.0	-1.4	4.2	-1.3	-1.5
Cc1ccc(Nc2nc(N)nc(COC(=O)C3=COCCO3)n2)cc1	36.8	1.0	0.7	7.5	3.6*	?
CC(/C=C/c1ccccc1)=N/O	27.2	2.1	-0.5	-1.3	-0.1	/
Cn1cnc(S(=O)(=O)N[C@@H]2C=C[C@H](CC(=O)NCC3CCCCC3)O[C@H]2CO)c1	0.8	/	/	/	/	/
COc1ccc(CN(C)C[C@@H]2Oc3ccc(NC(=O)C4CCCCC4)cc3CC(=O)N([C@H](C)CO)C[C@@H]2C)cc1	0.5	/	/	/	/	/
c1coc(CNc2nc(-c3cccs3)cs2)c1	/	1.1	-1.4	4.0	0.3	22.5
COc1ccc(C(C#N)=Cc2ccc(NC(C)=O)cc2)cc1	20.9	-0.3	-1.1	6.3	3.7*	-2.4
SMILES	esBAF inh	hcDAF-12 act	ssDAF-12 act	hgDAF12 agonist	DAX1 inh	Wnt act
C[C@@H]1CN([C@@H](C)CO)C(=O)c2cc(NC(=O)Cc3ccccc3)ccc2O[C@@H](C)CCCCO[C@@H]1CN(C)C(=O)Cc1ccccc1	-4.1	/	/	/	/	/
CCCCSc1nnc(-c2ccccc2N)c(=O)[nH]1	96.7*	5.9*	-0.3	11.1*	0.9	29.6
Cc1nn(-c2ccccc2)c(C)c1-c1ccccc1O	14.5	-1.8	-0.6	-2.6	-0.2	0.4
O=C(Nc1nc(-c2ccccc2)cs1)NC1CCCCC1	28.9	-0.6	-1.7	4.3	0.8	/
O=C(Nc1nc2ccc([N+](=O)[O-])cc2s1)c1ccco1	/	1.6	-0.5	7.8	4.2*	52.3*
C[C@@H]1CN([C@H](C)CO)C(=O)c2cc(NC(=O)CCC(F)(F)F)ccc2O[C@@H](C)CCCCO[C@@H]1CN(C)C(=O)Cc1ccccc1	1.3	/	/	/	/	/
Cc1cccc(NC2SC(=O)N(c3ccccc3)C2=O)c1 (stereo not given)	54.8*	3.5	-0.7	2.6	2.2	/
CCC(=O)N(C)C[C@@H]1Oc2ncc(-c3ccc(C(=O)N(C)C)cc3)cc2C(=O)N([C@H](C)CO)C[C@H]1C	2.2	/	/	/	/	/
Oc1cc(O)cc(C=Cc2ccc(O)c(O)c2)c1	/	4.4	0.1	9.8	4.3*	?
O=C1C(Cl)=C(Nc2ccccc2O)C(=O)N1CCc1ccccc1	62.2*	2.3	-0.2	-1.4	-0.1	-0.8
COc1ccc(/C=C2\CCn3c2nc2ccccc2c3=O)cc1OC	42.8*	/	/	/	/	/
CN1C(=O)NC(c2ccccc2)C2=C1CN(c1cccc(C(F)(F)F)c1)C2=O (stereo not given)	-4.3	-0.1	-1.2	-1.9	-0.4	-7.6
O=C(/C=C/c1ccco1)NCCc1ccccc1	52.0*	1.8	-0.9	8.9	1.5	55.1*
Cc1ccc(S(=O)(=O)Nc2ccc3c(c2)CC(=O)N([C@H](C)CO)C[C@H](C)[C@@H](CN(C)S(=O)(=O)c2cccs2)O3)cc1	4.8	/	/	/	/	/
CC(=O)NC12CC3CC(C1)CC(C(=O)Nc1nc4ccc(F)cc4s1)(C3)C2	44.7*	3.4	-0.3	4.9	2.0	5.8
COc1ccc(NC(=O)Nc2ccc3c(c2)CC(=O)N([C@H](C)CO)C[C@H](C)[C@H](CN(C)S(=O)(=O)c2c(C)noc2C)O3)cc1	-2.1	/	/	/	/	/
COc1cccc(/C=C/C(=C2\C(=O)N(c3ccccc3)N=C2C)c2ccc(Br)cc2)c1OC	-8.4	-1.6	-1.1	2.3	-0.1	33.1*
c1ccc(C2Nc3ccccc3-c3nc4ccccc4n32)nc1 (stereo not given)	/	0.3	-0.3	9.9	1.0	36.8*
Cc1ccc(Cc2c(C(C)(C)C)nc3cc(C)c(Br)c(C)n23)cc1	-2.5	3.9	1.2*	2.5	-1.3	-1.2
Nc1ccc(N=Nc2ccccc2)cc1[N+](=O)[O-]	62.2*	5.6*	3.0*	12.1*	1.9	-3.8
Cc1ccc(-c2nnc(CCC(=O)N(C)Cc3nccs3)o2)s1	44.0*	3.3	1.9*	4.0	0.1	4.5
CCOC(=O)c1ccc(NC(=O)Cn2nnc3ccccc32)cc1	94.6*	2.5	-0.8	4.1	-1.4	0.3
COc1ccc(C)cc1NC(=O)CNC(=O)c1sc2ccccc2c1Cl	-3.7	2.5	0.2	1.3	2.4	-0.6
CN(Cc1ccc2c(c1)CCCN2C)C(=O)[C@H]1O[C@@H](n2ccc(=O)[nH]c2=O)[C@H](O)[C@@H]1O	19.9	-2.3	-1.1	-1.9	-0.4	0.1
C=C1c2ccccc2NC(=O)N1c1ccc(OC)cc1	/	0.1	-0.8	10.0	2.9	11.2
C/C(=N\NC(=O)c1cc(Br)ccc1O)c1cccs1	37.8	3.0	-1.0	6.9	2.3	?
